PubChem BioAssay AID2233 (The Scripps Research Institute Molecular Screening Center, 2010)
The other results are listed elsewhere or left out. Values without a mark were called inactive. The source made the active and inactive calls.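 The calls were made as follows: active = mean inhibition across replicates above the hit cutoff set in the primary screen (cut at about 15% in these data); inactive = the rest.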

What follows are molecules tested against Acyl-protein thioesterase 1 (Homo sapiens) (UniProt O75608) (assay: inhibition of human lysophospholipase 1 – biochemical, fluorescence polarization, FP-Rh probe ABPP, counter-screen for PME1 inhibitor project, confirmation (AID 2233;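 also: loss of FP-Rh probe labeling of LYPLA1 seen as lower polarization; 0% = LYPLA1 with DMSO and 100% = wells lacking LYPLA1 enzyme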)). Conditions: recombinant LYPLA1, FP-Rh probe fluorescence polarization; at 5.9 µM; hits give high values.
Acyl-protein thioesterase 1 (Homo sapiens), sequence (O75608 whole entry, looked up): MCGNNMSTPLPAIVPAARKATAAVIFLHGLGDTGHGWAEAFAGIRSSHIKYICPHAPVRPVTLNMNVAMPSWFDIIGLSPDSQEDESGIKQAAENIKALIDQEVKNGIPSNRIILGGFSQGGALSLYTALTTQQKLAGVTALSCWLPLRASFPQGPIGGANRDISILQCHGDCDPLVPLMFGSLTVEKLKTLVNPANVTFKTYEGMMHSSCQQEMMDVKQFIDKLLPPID

SMILES | inhibition
CCOc1ccccc1N1CCN(C(=O)c2ccc3[nH]c(C)c(C)c3c2)CC1 | 29.3% (active)
Cc1cccc(N2CCN(C(=O)CN(C)S(=O)(=O)c3ccc4c(c3)CCC(=O)N4)CC2)c1C | 26.9% (active)
O=c1[nH]n(-c2ccc([N+](=O)[O-])cc2)c(=O)c2ccccc12 | 17.7% (active)
O=C(CN1CCN(c2cccc(Cl)c2)CC1)Nc1ccc(S(=O)(=O)N2CCOCC2)cc1 | 23.3% (active)
COc1ccc(N2CC(C(=O)NCCN3C(=O)S/C(=C\c4cccnc4)C3=O)CC2=O)c(OC)c1 (centres undefined) | 1.04%
CCC(=C/c1sc2ccc3ccccc3c2[n+]1C)/C=C1\Sc2ccc3ccccc3c2N1C | 78.8% (active)
CCN1CCN(CCNC(=O)c2ccc3c(c2)NC(=O)/C(=C\c2ccc(OC)c(OC)c2)S3)CC1 | 19.4% (active)
Cc1ccc(N2CCN(C3=NC(=O)/C(=C\c4cccs4)S3)CC2)cc1 | 37% (active)
CCN1C(=O)/C(=C2/Sc3ccccc3N2CCCS(=O)(=O)O)SC1=S | 9.65%
COc1ccccc1C(=O)NC(CCSC)C(=O)N1CCN(C/C=C/c2ccccc2)CC1 (centres undefined) | 19.9% (active)
COCCOC(=O)c1sc(=S)n(CCOC)c1N | 13.4%
CCCCn1c(N)c(N(CCC(C)C)C(=O)CC2OC(=O)c3ccccc32)c(=O)[nH]c1=O (centres undefined) | 0.51%
COc1cccc(NC(=O)N2CCCC2C(=O)NC2CCCCC2)c1 (centres undefined) | 2.88%
CN(CCOc1ccccc1)C(=O)c1cc(COc2c(F)cccc2F)on1 | 12.1%
